CF NFkB inh: blocks PAF-induced NF-kB reporter in cystic fibrosis cells; 360,000 compounds, 0.86% hits; AID 588850; inhibition, % at 5 µM; KKLEB NF-kB-GFP reporter, GFP fluorescence overnight;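 active = at least 50% inhibition at 5 µM, scaled per plate between neutral and stimulator controls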;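 note: PAF is a Pseudomonas aeruginosa culture filtrate used as stimulus; plate controls were PAF-stimulated DMSO wells for no effect and unstimulated DMSO wells for full effect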
HSP90 refold inh: HSP90 refolding inhibition in rabbit reticulocyte lysate; luciferase refolding luminescence, 3 h; inhibition, % at 5.6 µM; 290,000 compounds, 0.91% hits; AID 1789;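 active = inhibition above the screen-wide mean plus 3 SD, computed separately per campaign, cut at about 16% in these data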;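 note: 0% = DMSO wells and 100% = 60 µM geldanamycin wells; inhibitors lower the luminescence because luciferase stays unfolded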
Mdm2 MdmX PPI: disrupts the human Mdm2-MdmX interaction; O15151+Q00987; SaOS-2 split-luciferase Mdm2/MdmX complementation, luminescence; inhibition, % at 8 µM; 330,000 compounds, 3% hits; AID 485346;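 active = inhibition of at least 50% at 8 µM in the primary screen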
Target sequence (O15151 whole entry, looked up): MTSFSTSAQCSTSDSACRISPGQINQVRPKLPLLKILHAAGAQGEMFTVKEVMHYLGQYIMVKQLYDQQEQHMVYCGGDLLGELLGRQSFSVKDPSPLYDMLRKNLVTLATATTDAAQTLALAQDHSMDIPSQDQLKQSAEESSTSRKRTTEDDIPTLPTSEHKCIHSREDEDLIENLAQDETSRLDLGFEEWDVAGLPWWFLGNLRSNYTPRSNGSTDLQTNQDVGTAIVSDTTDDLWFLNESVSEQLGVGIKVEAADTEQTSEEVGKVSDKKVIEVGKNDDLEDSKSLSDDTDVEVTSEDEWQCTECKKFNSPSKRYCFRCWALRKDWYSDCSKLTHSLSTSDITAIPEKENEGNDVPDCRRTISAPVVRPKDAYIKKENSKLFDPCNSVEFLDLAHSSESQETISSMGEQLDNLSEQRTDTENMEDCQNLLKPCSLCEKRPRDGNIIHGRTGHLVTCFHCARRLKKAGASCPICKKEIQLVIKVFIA
Target sequence (Q00987 whole entry, looked up): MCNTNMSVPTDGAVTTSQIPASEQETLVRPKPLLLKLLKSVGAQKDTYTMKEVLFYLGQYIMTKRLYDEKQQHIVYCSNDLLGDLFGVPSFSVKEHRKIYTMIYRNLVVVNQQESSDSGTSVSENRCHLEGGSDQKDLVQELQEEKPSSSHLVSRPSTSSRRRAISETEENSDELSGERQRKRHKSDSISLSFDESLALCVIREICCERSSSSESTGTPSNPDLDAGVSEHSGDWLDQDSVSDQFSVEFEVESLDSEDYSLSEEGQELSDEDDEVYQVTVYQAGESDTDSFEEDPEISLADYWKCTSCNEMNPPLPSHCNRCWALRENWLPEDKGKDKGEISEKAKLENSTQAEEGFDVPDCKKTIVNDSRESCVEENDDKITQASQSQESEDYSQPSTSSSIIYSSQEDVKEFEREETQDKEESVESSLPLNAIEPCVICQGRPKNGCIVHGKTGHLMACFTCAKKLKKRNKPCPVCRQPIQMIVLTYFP
Peg3 promoter: Peg3 promoter activity inhibition | 360,000 compounds, 1.7% hits | inhibition, % at 20 µM | HeLa PEG-Prom luciferase reporter, luminescence, overnight | AID 588405;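 active = inhibition of at least 50% at 20 µM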
LGR2 inh: Drosophila LGR2 receptor signaling inhibition. HEK293 LGR2, CRE-luciferase, bursicon-stimulated, 4 h. inhibition, % at 9.99 µM. 380,000 compounds, 0.35% hits;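 active = drop in luminescence signal, shown as inhibition above about 50% in the replicate tests, limit read from the data, passing the limit was not always enough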;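 note: agonist challenge used bursicon conditioned medium at about half maximal strength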
KKLEB cytotox: CF airway cell cytotoxicity counter-screen | KKLEB CF airway cells viability, ATPlite luminescence, overnight; stronger effect = lower value; cells stimulated with P. aeruginosa culture filtrate | activity change (cytotoxicity), % at 5 µM | 360,000 compounds, 0.36% hits;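 active = corrected activity change at or below -50% at 5 µM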
Mdm2-MdmX conf: human Mdm2/MdmX binding inhibition, confirmed | AID 489028 | 10,000 compounds, 55% hits | inhibition, % at 8 µM | shares compounds with Mdm2 MdmX PPI | luminescent assay; in the data active = inhibition above about 40%
FLuc counter: full-length luciferase inhibition in Mdm2/MdmX counter-screen. shares compounds with Mdm2 MdmX PPI. 6,200 compounds, 77% hits. AID 504607. SaOS-2 full-length luciferase counterscreen, luminescence. inhibition, % at 8 µM;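 active = mean inhibition at 8 µM reaching about 37%, which flags the compound as non-specific, limit read from the data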;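 note: p53-null SaOS-2 cells with luciferase driven by a doxycycline-inducible promoter; compound on cells about two nights before reading with doxycycline added after day one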
Numbers without * were called inactive. Shown are actives, neighbours in structure and some others; about 3.6% of the full set was active somewhere.

For CC(C)(C)OC(=O)CNC(=O)c1[nH]cnc1C(=O)Nc1ccc(CNC(=O)OC(C)(C)C)cc1 the results were CF NFkB inh 43.4, Mdm2 MdmX PPI 62.6*, Peg3 promoter 65.6*, KKLEB cytotox -14.3, Mdm2-MdmX conf 54.1* and FLuc counter 74.2*.
Cc1cc(NC(=O)Cc2ccccc2)nc2c1c(=O)oc1ccccc12 was read as CF NFkB inh 19.2, HSP90 refold inh -1.0, Mdm2 MdmX PPI 74.4*, Peg3 promoter -17.1, LGR2 inh 5.8, KKLEB cytotox -26.5 and Mdm2-MdmX conf 31.8.
Screening O=C(C[C@@H]1CC[C@H]2[C@@H](COC[C@@H](O)CN2Cc2ccccc2)O1)NCCCN1CCOCC1 returned LGR2 inh 3.0.
COCC#Cc1ccc2c(c1)O[C@@H](CN(C)C)[C@H](C)CN([C@@H](C)CO)S2(=O)=O was read as LGR2 inh -2.7.
For NNC(=O)CSc1cccc2cccnc12 the results were CF NFkB inh -29.5, HSP90 refold inh -4.1, Mdm2 MdmX PPI 16.9, Peg3 promoter 6.3, LGR2 inh 14.2 and KKLEB cytotox 16.9.
`Cc1ccc(N=Cc2nc(/C=C/c3cccc([N+](=O)[O-])c3)oc2O)cc1` gave CF NFkB inh 7.1, HSP90 refold inh 0.8, Mdm2 MdmX PPI 94.2*, Peg3 promoter 24.5, LGR2 inh -4.8, KKLEB cytotox -7.6 and Mdm2-MdmX conf 19.3.
Screening O=C(Nc1ccc(S(=O)(=O)NC2=NCCCCC2)cc1)c1cccs1 returned CF NFkB inh 2.7, Mdm2 MdmX PPI -11.5, Peg3 promoter 1.6, LGR2 inh -7.7 and KKLEB cytotox 3.7.
For Cc1ccc(N/C(N)=N/c2nc(CSc3nnc(C)s3)cc(=O)[nH]2)c(C)c1 the results were CF NFkB inh 41.7, HSP90 refold inh -3.9, Mdm2 MdmX PPI 60.0*, Peg3 promoter 5.6, LGR2 inh 11.7, KKLEB cytotox -21.5, Mdm2-MdmX conf 55.6* and FLuc counter 67.8*.
Screening COc1ccc(S(=O)(=O)N2C[C@@H](O)COC[C@@H]3O[C@@H](CC(=O)NCCN4CCCCC4)CC[C@H]32)cc1 returned LGR2 inh -5.2.
`COc1ccc(NC(=O)C(NC(=O)c2ccccc2)C(C)C)cc1` (configuration not stated) gave CF NFkB inh -0.9, HSP90 refold inh -1.7, Mdm2 MdmX PPI -24.3, Peg3 promoter 11.5 and KKLEB cytotox 2.5.
CN1C(=O)/C(=C/c2cc(N=Nc3ccccc3)ccc2O)SC1=S was read as CF NFkB inh 74.3*, HSP90 refold inh -1.7, Mdm2 MdmX PPI 91.9*, Peg3 promoter 16.4, LGR2 inh 36.3, KKLEB cytotox -52.4*, Mdm2-MdmX conf 47.4* and FLuc counter 52.7*.
`CCCCN(Cc1ccco1)C(=O)c1cc2c(=O)[nH]c3ccc(C)cc3c2s1` gave CF NFkB inh 43.5, HSP90 refold inh 6.1, Mdm2 MdmX PPI 84.0*, Peg3 promoter 25.0, LGR2 inh 9.6, KKLEB cytotox -23.8, Mdm2-MdmX conf 36.6 and FLuc counter 23.8.
Screening CCOC(=O)c1ccccc1NC(=O)Cn1c(-c2nonc2N)nc2ccccc21 returned CF NFkB inh 37.8, HSP90 refold inh 5.0, Mdm2 MdmX PPI 60.7*, Peg3 promoter 17.8, KKLEB cytotox -42.9, Mdm2-MdmX conf 55.2* and FLuc counter 77.2*.
Screening Cc1nc(Nc2nc(CSc3nc4ccccc4[nH]3)cc(=O)[nH]2)nc2ccccc12 returned CF NFkB inh 30.7, HSP90 refold inh 4.9, Mdm2 MdmX PPI 55.2*, Peg3 promoter 102.0*, LGR2 inh 82.1*, KKLEB cytotox 13.5, Mdm2-MdmX conf 65.5* and FLuc counter 61.3*.
For Cc1nc2ccc3nc(NC(=O)C4COc5ccccc5O4)sc3c2s1 (configuration not stated) the results were CF NFkB inh -10.4, HSP90 refold inh 1.2, Mdm2 MdmX PPI 3.2, Peg3 promoter -63.3, LGR2 inh 5.8 and KKLEB cytotox -1.8.
Screening C[C@H]1CN([C@@H](C)CO)C(=O)c2cccc(NC(=O)Nc3ccc(F)cc3)c2O[C@H]1CN(C)C(=O)Nc1ccc(F)cc1 returned LGR2 inh 4.4.
COc1cc([N+](=O)[O-])c(OC)cc1Nc1ccccc1C(=O)O was read as LGR2 inh -10.6.
`COCC#Cc1cnc2c(c1)C(=O)N([C@H](C)CO)C[C@H](C)[C@H](CN(C)Cc1ccccc1F)O2` gave LGR2 inh -1.4.
O=C(Nc1ccc(NC(=O)c2cccs2)c(Cl)c1)c1ccco1 was read as CF NFkB inh 3.4, HSP90 refold inh 3.4, Mdm2 MdmX PPI 17.8, Peg3 promoter -5.5, LGR2 inh -7.7 and KKLEB cytotox -6.6.
Screening COc1ccc(-n2nnnc2SCC(=O)Nc2cc(OC)c([N+](=O)[O-])cc2C)cc1 returned CF NFkB inh 21.0, HSP90 refold inh 2.1, Mdm2 MdmX PPI 51.9*, Peg3 promoter 5.7, LGR2 inh 49.2, KKLEB cytotox -11.7 and Mdm2-MdmX conf 6.8.
`C=CCn1c(CNc2ccc(C)cc2)nnc1SCC(=O)N/N=C/c1ccc(O)cc1O` gave CF NFkB inh 5.1, HSP90 refold inh -0.2, Mdm2 MdmX PPI 57.1*, Peg3 promoter 35.0, KKLEB cytotox 5.1, Mdm2-MdmX conf 56.4* and FLuc counter 35.6.
`COCCn1c(C)cc(C(=O)CSc2nnnn2C2CCCC2)c1C` gave CF NFkB inh -13.5, Mdm2 MdmX PPI 71.9*, Peg3 promoter 35.9, LGR2 inh 79.9*, KKLEB cytotox -5.6, Mdm2-MdmX conf 79.9* and FLuc counter 79.0*.
Screening CCN(CC)CCCNC(=O)c1cc(-c2ccccc2)c(N2CCCCC2)s1 returned CF NFkB inh -7.5, HSP90 refold inh 0.1, Mdm2 MdmX PPI 75.5*, Peg3 promoter 97.2*, LGR2 inh -16.8, KKLEB cytotox -0.6, Mdm2-MdmX conf 54.5* and FLuc counter 66.1*.
Screening Cc1cc(C)nc(SCc2ccc(C(=O)N/N=C/c3ccncc3)cc2)n1 returned CF NFkB inh 2.4, HSP90 refold inh 1.4, Mdm2 MdmX PPI -6.0, Peg3 promoter 5.8, LGR2 inh -27.6 and KKLEB cytotox -3.5.
COc1ccc(Cl)cc1Nc1nc(-c2sc(NC(=O)CC(C)C)nc2C)cs1 was read as CF NFkB inh -13.1, HSP90 refold inh 4.9, Mdm2 MdmX PPI 29.1, Peg3 promoter 6.9, LGR2 inh -3.4 and KKLEB cytotox 9.6.
For CCOc1ccc2nc(Cl)c(C3CC(c4ccccc4)=NN3C(=O)c3ccco3)cc2c1 (configuration not stated) the results were HSP90 refold inh 0.8, Mdm2 MdmX PPI 56.5* and Mdm2-MdmX conf 7.8.

Screening data: PubChem BioAssay, several laboratories
